This is part of a sample that, as a whole, favours compounds with a hit. Of some 83,000 tested, about 20% had one in any assay.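 Each cell line was grown in a 96-well plate and treated with one concentration of compound for 48 hours. Values below 10 were considered active.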 Values without a mark were called inactive. The source made the active and inactive calls.
tested on: OVCAR-4 ovarian; experiment: NCI-60 one-dose screen, 48 h (100 = growth as untreated, 0 = no growth, -100 = all killed); details: 10 µM unless noted

Compound	growth
CCOC(=O)C1OC1(c1ccccc1)c1ccccc1 (centres undefined)	121%
CCN1CCN(C(=O)[C@@]2(C)CC[C@]3(C)CC[C@]4(C)C(=CC(=O)[C@@H]5[C@@]6(C)CC[C@H](OCCC#N)C(C)(C)[C@@H]6CC[C@]54C)[C@@H]3C2)CC1	94.7%
O=S(=O)(NCCNc1cc(-c2cn(-c3ccccc3)nc2-c2cccc(O)c2)ccn1)c1cccc(F)c1	39.4%
N#CC1=C(N)Oc2ccc3ccccc3c2C1c1ccccc1 (centres undefined)	73.6%
COc1ccc(-c2cc(=O)oc3ccc(Cl)cc23)cc1F	55.9%

tested on: SK-OV-3 ovarian; experiment: as above; details: 10 µM unless noted

Compound	growth
COC(=O)[C@]12CC[C@@H](C)[C@H](C)[C@@H]1C1=CC[C@@H]3[C@@]4(C)C[C@@H](OC(C)=O)[C@H](O)[C@@](C)(COC(C)=O)[C@@H]4[C@H](O)C[C@@]3(C)[C@]1(C)CC2	-81.5% (active)
N#Cc1c(-c2ccco2)nc2c(c(-c3ccccc3)nn2-c2ccccc2)c1-c1ccc(O)cc1	46.4%
CC(=O)c1c(C)[nH]c(-c2nc3ccc(N4CCN(C)CC4)cc3[nH]2)c1-c1ccc2c(c1)OCCO2	28.7%
COc1ccc(C(=O)c2ccc(C)cc2)c(OC)c1OC	79.3%
C[C@H]1OC(=O)/C=C/[C@@H](O)[C@@H](O)CCCCCCCC[C@@H]1O	94.9%
COc1ccccc1-n1cnc(N)c1C(=O)c1cc(OC)c(OC)c(OC)c1	48.2%
COc1ccc(/C=C(\C#N)c2cc3ccccc3n2S(C)(=O)=O)cc1	112%
Cc1cccc2c1NC(=O)[C@@]21[C@H](C(=O)c2ccccc2)[C@]2(C(=O)Nc3ccccc32)[C@H]2CCCN21	11.1% [100 µM]
N=c1ccc2nc3c(cc(N)c4ccccc43)oc-2c1	-96.3% (active)
COc1cccc(-c2nn(-c3ccccc3)cc2-c2ccnc(NCCCNS(=O)(=O)c3ccc(Br)cc3)c2)c1	64.8%
Cc1ccc(-c2nn(Cc3cn(-c4cc(C)nc5ccccc45)nn3)c3ncnc(N)c23)cc1	56.5%
COc1ccc2c(c1)c1nc3cc(C)c(C)cc3nc1n2CCN(C)C	27.5%
CC(=O)n1c(/C(C#N)=C/c2ccc(N(C)C)cc2)cc2ccccc21	34.8%
C[C@H]1[C@H]2C3=CC[C@@H]4[C@@]5(C)C/C(=C/c6ccco6)C(=O)C(C)(C)[C@@H]5CC[C@@]4(C)[C@]3(C)CC[C@@]2(C(=O)N2CCOCC2)CC[C@@H]1C	107%
Fc1ccc(Nc2ccc3c(OCCCN4CCOCC4)cccc3n2)cc1F	96.9%
COc1cccc(-c2nn(-c3ccccc3)cc2-c2ccnc(NCCNS(=O)(=O)c3ccc(C(F)(F)F)cc3)c2)c1	24.5%
Cn1cnc2c1c(=O)n(CCC(=O)Nc1ccc(F)cc1)c(=O)n2C	91.2%
COCCNC1=C(Cl)C(=O)c2ccccc2C1=O	116%
CCCCn1c(-c2ccc(O)cc2)cn2c3c(=O)[nH]c(=O)n(C)c3nc12	77.9%
Cc1ccc(N(CC(=O)Nc2ccc(S(=O)(=O)NC3CCN(C)CC3)cc2)S(=O)(=O)c2ccc(Cl)cc2)cc1	105%

Compound	growth
CC(=O)OC[C@]12CC[C@@H](/C(C)=N/O)[C@@H]1[C@H]1CC[C@@H]3[C@@]4(C)CCCNC(C)(C)[C@@H]4CC[C@@]3(C)[C@]1(C)CC2	62.9%
Clc1ccc(Cn2cc(-c3nc4ccc(Br)nc4n3Cc3ccc(Cl)cc3)c3cccnc32)cc1	80.9%
CN1CCN(CCOc2ccc(-c3cnc4c(-c5cccc(F)c5)cnn4c3)cc2)CC1	106%
CN1CCN(c2nc(-c3csc(-c4cccs4)n3)cc3ccccc23)CC1	90.8%
CCN(CC)CCCCCCNc1ccnc2cc(Cl)ccc12	98.2%
CCCCCCCC(=O)SCC/C=C/[C@@H]1CC(=O)NCc2cccc(n2)CN(Cc2ccc(Cl)cc2)CC(=O)N[C@@H](C(C)C)C(=O)O1	-24.5% (active)
c1cc(N2CCCC2)c2nc(-c3[nH]ncc3Nc3ncnc4[nH]ccc34)[nH]c2c1	-8.07% (active)
COc1ccc(C2=NN(c3nc(-c4ccc(OC)cc4)c(C#N)c(=O)n3C)C(=O)CC2)cc1	96%
Cc1ccc(S(=O)(=O)Nc2ccc(-c3cc(-c4cccc(F)c4)c(C#N)c(N)n3)cc2)cc1	71.8%
CC(C)(C)c1ccc(OCCCCCCCN2CCNCC2)cc1	81.5%
COC(=O)CNc1nc(N(C)O)nc(N(C)O)n1	50.8%
COc1cc2ncnc(Nc3ccc(Oc4ccnc(C)c4)c(C)c3)c2cc1NC(=O)CC1CCSS1 (centres undefined)	-86.9% (active)
C=C(C)[C@@H]1CC[C@]2(C)[C@H](CC[C@@H]3[C@H]4[C@H]5OC[C@@]4(CCC5(C)C)CC[C@]32C)[C@@]1(C)CCCN	104%
c1ccc(-c2nc(Nc3ccc(-c4nc5ccccc5[nH]4)cc3)nc(N3CCOCC3)n2)cc1	-30.3% (active)
CCOC(=O)C1OC1(c1ccccc1)c1ccccc1 (centres undefined)	112%
CCN1CCN(C(=O)[C@@]2(C)CC[C@]3(C)CC[C@]4(C)C(=CC(=O)[C@@H]5[C@@]6(C)CC[C@H](OCCC#N)C(C)(C)[C@@H]6CC[C@]54C)[C@@H]3C2)CC1	99.2%
O=S(=O)(NCCNc1cc(-c2cn(-c3ccccc3)nc2-c2cccc(O)c2)ccn1)c1cccc(F)c1	50.3%
N#CC1=C(N)Oc2ccc3ccccc3c2C1c1ccccc1 (centres undefined)	47.2%
COc1ccc(-c2cc(=O)oc3ccc(Cl)cc23)cc1F	0.514% (active)

Reference: PubChem BioAssay (NCI)
